# Data from PubChem BioAssay (Tox21).
# Results filed as inconclusive are left out. Values without a mark were called inactive. Unless noted, calls come from the whole dose curve; as a rule, active = well fitted cell-killing curve with a large enough effect in the repeat runs; inconclusive = weak or mixed curves, or effect the other way; inactive = no such curve, though single readings can be large or run the other way.
# Assay: qHTS assay to identify small molecule antagonists of the retinoid-related orphan receptor gamma (ROR-gamma) signaling pathway - cell viability counter screen (AID 1159520); note: % is set by controls: 0 for no effect and ±100 for the full control effect; nearly all actives have a fitted effect of over 50% in size
# Settings: Tet-on RORgamma CHO cells viability, ATP luminescence, 16 h; series mostly up to 92.4 µM; activity, negative = cytotoxicity: at the top concentration
# Summary of the method: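 Tet-on ROR gamma CHO cells were given compounds for 2 hr, then doxycycline hyclate at 1 uM final, and incubated 16 hr at 37 C. Viability was measured as ATP content by CellTiter-Glo luminescence.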
row,Compound,"activity, negative = cytotoxicity"
1,Cc1cc(S(=O)(=O)O)ccc1N=Nc1c(O)ccc2ccccc12,-18.7%
2,CCCc1c(OCCCOc2ccc(OCC(=O)O)cc2)ccc(C(C)=O)c1O,-10.8%
3,COC(=O)Nc1nc2ccc(C(=O)c3cccs3)cc2[nH]1,-13.3% [at 42.5 µM]
4,CCc1c2c(nc3ccc(OC(=O)N4CCC(N5CCCCC5)CC4)cc13)-c1cc3c(c(=O)n1C2)COC(=O)[C@]3(O)CC,-1.1% [at 42.5 µM]
5,C1COCO1,3.28%
6,CN(C)CCOC1=Cc2ccccc2Sc2ccc(Cl)cc21,-15.7% [at 42.5 µM]
7,CCOC(=O)CC(=O)C(=O)OCC,-0.0668%
8,Cc1ccc(Nc2nccc(N(C)c3ccc4c(C)n(C)nc4c3)n2)cc1S(N)(=O)=O,-13.3% [at 42.5 µM]
9,O=C(N[C@@H](c1ccccc1)[C@@H]1CCCCN1)c1cccc(C(F)(F)F)c1Cl,-13.1%
10,O=C(N/N=C/c1ccc([N+](=O)[O-])o1)c1ccc(O)cc1,-6.17% [at 42.5 µM]
11,CC(C)CCCCCCOC(=O)CCCCC(=O)OCCCCCCC(C)C,-0.151%
12,CCNC(=O)N1CCN(CCCC(c2ccc(F)cc2)c2ccc(F)cc2)CC1,-12.8% [at 42.5 µM]
13,C[C@]12CCC(=O)C=C1C=C[C@@H]1[C@@H]2CC[C@@]2(C)[C@H]1CC[C@@]21CCC(=O)O1,-4.06% [at 42.5 µM]
14,CCc1cccc(N(C)C(N)=Nc2cccc3ccccc23)c1,-4.54% [at 42.5 µM]
15,CCCCC(=O)O[C@]1(C(=O)CO)CC[C@H]2[C@@H]3CCC4=CC(=O)CC[C@]4(C)[C@H]3[C@@H](O)C[C@@]21C,-1.47% [at 42.5 µM]
16,CCC1(C)CC(=O)NC1=O (configuration not stated),1.3% [at 42.5 µM]
17,CCCCCC=CCC=CCCCCCCCC(=O)OCC,-3.39% [at 42.5 µM]
18,CC(=O)[C@H]1CC[C@H]2[C@@H]3C=CC4=CC(=O)CC[C@@]4(C)[C@@H]3CC[C@]12C,-13.7% [at 42.5 µM]
19,O=C1NCCN1,11.2%
20,C=CCNc1nc(NCC=C)nc(N2CCN(C(c3ccc(F)cc3)c3ccc(F)cc3)CC2)n1,-13% [at 42.5 µM]

row,Compound,"activity, negative = cytotoxicity"
1,COC(=O)CC(=O)C(C)(C)C,-0.0886%
2,C=CCOC(=O)/C=C\C(=O)OCC=C,1.22%
3,CCC(C(=O)OCCN(CC)CC)c1ccccc1 (configuration not stated),0.0285% [at 42.5 µM]
4,CN(C(=O)C(Cl)Cl)c1ccc(OC(=O)c2ccco2)cc1,-2.87% [at 42.5 µM]
5,CCOC(=O)c1ccccc1C,-4.79%
6,C[N+](C)(C)CCOC(N)=O,1.8% [at 42.5 µM]
7,CO/N=C1\CN(c2nc3c(cc2F)c(=O)c(C(=O)O)cn3C2CC2)CC1CN (configuration not stated),0.0876% [at 42.5 µM]
8,CN1C(=O)CC(C)(c2ccccc2)C1=O (configuration not stated),0.899% [at 42.5 µM]
9,NC(=O)Cn1c(=O)cc(CCN2CCN(c3nccc4sccc34)CC2)c2ccc(F)cc21,-10.4%
10,CC(=O)[C@H]1CC[C@H]2[C@@H]3C[C@H](C)C4=CC(=O)CC[C@]4(C)[C@H]3[C@@H](O)C[C@]12C,3.14% [at 42.5 µM]
11,COc1cc2c(cc1OC)-c1cc(=Nc3c(C)cc(C)cc3C)n(C)c(=O)n1CC2,-18.1% [at 42.5 µM]
12,O=C(CCC1CCN(Cc2ccccc2)CC1)c1ccc2c(c1)NCCCC2,-6.71% [at 42.5 µM]
13,Cc1occc1C(=O)Nc1ccc(C(=O)N2CCC(F)(F)/C(=C\C(=O)N3CCC(N4CCCCC4)CC3)c3ccccc32)cc1,-0.532% [at 42.5 µM]
14,CCCCCCCCCCOS(=O)(=O)O,-15.7%
15,CC(CCc1ccc2c(c1)OCO2)NN (configuration not stated),-0.0098% [at 42.5 µM]
16,CCOC(=O)OCC,-0.941%
17,Cc1cnc(C)c(C)n1,-3.39%
18,COc1ccc([C@@H]2Sc3ccccc3NC(=O)[C@@H]2O)cc1,-10.6% [at 42.5 µM]
19,CC(C)C(=O)O,3.73%
20,CCOC(=O)/C=C/C(=O)O,-11.8%

# Assay: qHTS assay to identify small molecule agonists of the AP-1 signaling pathway - cell viability counter screen (AID 1159525; calls by dose curve; note: nearly all actives have a fitted effect of over 55% in size)
# Settings: ME-180 (cervical carcinoma) AP-1-bla cells viability, ATP luminescence, 5 h; series mostly up to 76.8 µM; viability change, negative = cytotoxic: at the top concentration
# Summary of the method: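 Same-well cytotoxicity counter screen of the Tox21 10K library in ME-180 cells. The readout is ATP-dependent luminescence after 5 h compound treatment. Data are normalised to DMSO and tetra n-octyl ammonium bromide controls.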
row,Compound,"viability change, negative = cytotoxic"
1,Cc1cc(S(=O)(=O)O)ccc1N=Nc1c(O)ccc2ccccc12,0.982%
2,CCCc1c(OCCCOc2ccc(OCC(=O)O)cc2)ccc(C(C)=O)c1O,-7.7%
3,COC(=O)Nc1nc2ccc(C(=O)c3cccs3)cc2[nH]1,14.3% [at 35.3 µM]
4,CCc1c2c(nc3ccc(OC(=O)N4CCC(N5CCCCC5)CC4)cc13)-c1cc3c(c(=O)n1C2)COC(=O)[C@]3(O)CC,-17.9% [at 35.3 µM]
5,C1COCO1,-3.55%
6,CN(C)CCOC1=Cc2ccccc2Sc2ccc(Cl)cc21,-12.7% [at 35.3 µM]
7,CCOC(=O)CC(=O)C(=O)OCC,0.853%
8,Cc1ccc(Nc2nccc(N(C)c3ccc4c(C)n(C)nc4c3)n2)cc1S(N)(=O)=O,2.96% [at 35.3 µM]
9,O=C(N[C@@H](c1ccccc1)[C@@H]1CCCCN1)c1cccc(C(F)(F)F)c1Cl,0.721%
10,O=C(N/N=C/c1ccc([N+](=O)[O-])o1)c1ccc(O)cc1,0.483% [at 35.3 µM]
11,CC(C)CCCCCCOC(=O)CCCCC(=O)OCCCCCCC(C)C,2.96%
12,CCNC(=O)N1CCN(CCCC(c2ccc(F)cc2)c2ccc(F)cc2)CC1,0.445% [at 35.3 µM]
13,C[C@]12CCC(=O)C=C1C=C[C@@H]1[C@@H]2CC[C@@]2(C)[C@H]1CC[C@@]21CCC(=O)O1,-0.283% [at 35.3 µM]
14,CCc1cccc(N(C)C(N)=Nc2cccc3ccccc23)c1,-6.24% [at 35.3 µM]
15,CCCCC(=O)O[C@]1(C(=O)CO)CC[C@H]2[C@@H]3CCC4=CC(=O)CC[C@]4(C)[C@H]3[C@@H](O)C[C@@]21C,2.05% [at 35.3 µM]
16,CCCCCC=CCC=CCCCCCCCC(=O)OCC,1.15% [at 35.3 µM]
17,CC(=O)[C@H]1CC[C@H]2[C@@H]3C=CC4=CC(=O)CC[C@@]4(C)[C@@H]3CC[C@]12C,-1.72% [at 35.3 µM]
18,O=C1NCCN1,0.573%
19,C=CCNc1nc(NCC=C)nc(N2CCN(C(c3ccc(F)cc3)c3ccc(F)cc3)CC2)n1,0.865% [at 35.3 µM]

row,Compound,"viability change, negative = cytotoxic"
1,COC(=O)CC(=O)C(C)(C)C,-12.7%
2,C=CCOC(=O)/C=C\C(=O)OCC=C,12.5%
3,CCC(C(=O)OCCN(CC)CC)c1ccccc1 (configuration not stated),14.2% [at 35.3 µM]
4,CN(C(=O)C(Cl)Cl)c1ccc(OC(=O)c2ccco2)cc1,-3.14% [at 35.3 µM]
5,CCOC(=O)c1ccccc1C,-12.1%
6,C[N+](C)(C)CCOC(N)=O,2.29% [at 35.3 µM]
7,CO/N=C1\CN(c2nc3c(cc2F)c(=O)c(C(=O)O)cn3C2CC2)CC1CN (configuration not stated),-8.17% [at 35.3 µM]
8,CN1C(=O)CC(C)(c2ccccc2)C1=O (configuration not stated),1.25% [at 35.3 µM]
9,NC(=O)Cn1c(=O)cc(CCN2CCN(c3nccc4sccc34)CC2)c2ccc(F)cc21,-3.63%
10,CC(=O)[C@H]1CC[C@H]2[C@@H]3C[C@H](C)C4=CC(=O)CC[C@]4(C)[C@H]3[C@@H](O)C[C@]12C,-7.53% [at 35.3 µM]
11,COc1cc2c(cc1OC)-c1cc(=Nc3c(C)cc(C)cc3C)n(C)c(=O)n1CC2,-17.8% [at 35.3 µM]
12,O=C(CCC1CCN(Cc2ccccc2)CC1)c1ccc2c(c1)NCCCC2,8.37% [at 35.3 µM]
13,Cc1occc1C(=O)Nc1ccc(C(=O)N2CCC(F)(F)/C(=C\C(=O)N3CCC(N4CCCCC4)CC3)c3ccccc32)cc1,-1.23% [at 35.3 µM]
14,CCCCCCCCCCOS(=O)(=O)O,1.1%
15,CCOC(=O)OCC,3.9%
16,Cc1cnc(C)c(C)n1,1.3%
17,COc1ccc([C@@H]2Sc3ccccc3NC(=O)[C@@H]2O)cc1,3.66% [at 35.3 µM]
18,CCOC(=O)/C=C/C(=O)O,0.236%
